Results filed as inconclusive are left out. Where a call stands in place of a potency, no number is given. The source made the active and inactive calls. The call rests on the fitted dose curve; in most records, active means well fitted activation curve with a large enough effect; inconclusive means small, poorly fitted or top-dose-only effect; inactive means flat fitted curve, though single readings scatter. Positions of bridges follow the written chain, without caps; N, C: chain ends. Non-standard residues stand in square brackets, D forms with d. Residues, ends and D or L forms follow the SMILES beside them. *: point of attachment. X1 = CC[C@@H](C)[C@@H](N)C1=N[C@H](C(=O)*)CS1; d(aIle) = CC[C@H](C)[C@@H](N)C(=O)O; dOrn = NCCC[C@@H](N)C(=O)O; Orn = NCCC[C@H](N)C(=O)O

A short description of the experiment: qHTS assay to identify small molecule phospholipidosis (PLD) inducers (AID 1259344). To be noted: HepG2 phospholipidosis, LipidTOX Red imaging, 24 h; series mostly up to 38.3 µM. The procedure, abridged:
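Accumulated phospholipid, stained red by LipidTOX during 24 h compound treatment of HepG2 cells at 37 C, is quantified from images as pit number and intensity, normalised per cell using Hoechst-stained nuclei.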
Regarding `CC(C)(Oc1ccc(C2CCCc3ccccc32)cc1)C(=O)O` (stereo unspecified), the Potency entry was “inactive”. For `CC[C@H]1OC(=O)[C@H](C)C(=O)[C@H](C)[C@@H](O[C@@H]2O[C@H](C)C[C@H](N(C)C)[C@H]2O)[C@](C)(OC)C[C@@H](C)C(=O)[C@H](C)[C@H]2N(CCCCn3cnc(-c4cccnc4)c3)C(=O)O[C@]12C` the value was “inactive”; for `CC/C(=C(/CC)c1ccc(OP(=O)(O)O)cc1)c1ccc(OP(=O)(O)O)cc1`, “inactive”; for `C=C1[C@H](CO)[C@@H](O)C[C@@H]1n1cnc2c(=O)[nH]c(N)nc21`, “inactive”. For `Oc1ccc(Cl)c2c1CCC2` the value was “inactive”. With `C=CC(N)CCC(=O)O` (stereo unspecified), the Potency entry is “inactive”. The result for `CCc1cn([C@H]2C[C@H](O)[C@@H](CO)O2)c(=O)[nH]c1=O` reads “inactive”. On to `C(=C\c1ccncc1)/c1ccccc1`, for which the Potency entry was “inactive”. With `COc1cc(NS(C)(=O)=O)ccc1Nc1c2ccccc2nc2ccccc12`, the Potency result is “inactive”. The result for `O=C(O)c1ccccc1O` reads “inactive”; that for `C=CCN1C(=O)C(CC(C)C)NC1=S` (stereo unspecified), “inactive”; that for `O=C1c2ccccc2-c2n[nH]c3cccc1c23`, “inactive”. Turning to `Nc1ccc(N)c([N+](=O)[O-])c1`, the Potency entry is “inactive”.

As for `CON=C1C[C@]2(C[C@@H]3C[C@@H](C/C=C(\C)C[C@@H](C)/C=C/C=C4\CO[C@@H]5[C@H](O)C(C)=C[C@@H](C(=O)O3)[C@]45O)O2)O[C@H](/C(C)=C/C(C)C)[C@H]1C`, the Potency result was “inactive”.

Take `Cc1cnc(C(=O)O)c[n+]1[O-]`: the Potency result was “inactive”. Regarding `Cc1cc(=O)c(C(=O)N[C@@H](C(=O)N[C@@H]2C(=O)N3C(C(=O)O)=C(CSc4nnnn4C)CS[C@H]23)c2ccc(O)cc2)c[nH]1`, the Potency result is “inactive”. With `c1ccc2c(c1)OCC(CN1CCCCC1)O2` (stereo unspecified), the Potency result was “inactive”. `NC(=O)[C@@H]1CCCN1C(=O)[C@H](Cc1cnc[nH]1)NC(=O)[C@@H]1CCC(=O)N1`: the Potency entry was “inactive”. With `O=P(O)(O)CP(=O)(O)O`, the Potency entry was “inactive”. With `CC[C@@H](C(=O)[C@@H](C)[C@@H](O)[C@H](C)CCc1ccc(C)c(O)c1C(=O)O)[C@H]1O[C@](CC)([C@H]2CC[C@](O)(CC)[C@H](C)O2)C[C@@H]1C`, the Potency entry is “inactive”. With `CCC[C@@H]1C[C@@H](C(=O)N[C@@H]([C@H]2O[C@H](SC)[C@H](OP(=O)(O)O)[C@@H](O)[C@H]2O)[C@H](C)Cl)N(C)C1`, the Potency result is “inactive”. For the compound `O=c1[nH]c(=O)n([C@H]2C[C@H](O)[C@@H](CO)O2)cc1/C=C/Br`, the Potency entry was “inactive”. For `CC[C@@H](C)[C@@H](N)C1=N[C@H](C(=O)N[C@@H](CC(C)C)C(=O)N[C@@H](CCC(=O)O)C(=O)N[C@@H](C(=O)N[C@@H]2CCCCNC(=O)[C@@H](CC(N)=O)NC(=O)[C@@H](CC(=O)O)NC(=O)[C@@H](Cc3cnc[nH]3)NC(=O)[C@@H](Cc3ccccc3)NC(=O)[C@@H]([C@H](C)CC)NC(=O)[C@@H](CCCN)NC2=O)[C@@H](C)CC)CS1` (X1-LE[d(aIle)][dK][dOrn][dI][dF][dH][dD][dN]; lactam 4-C), the Potency result was “inactive”.

Take `C1CCc2nnnn2CC1`: the Potency result was “inactive”.

Turning to `CC(C)C[C@@H]1NC(=O)[C@H](CCCN)NC(=O)[C@H](C(C)C)NC(=O)[C@@H]2CCCN2C(=O)[C@@H](Cc2ccccc2)NC(=O)[C@H](CC(C)C)NC(=O)[C@H](CCCN)NC(=O)[C@H](C(C)C)NC(=O)[C@@H]2CCCN2C(=O)[C@@H](Cc2ccccc2)NC1=O` (cyclo(V[Orn]L[dF]PV[Orn]L[dF]P)), the Potency result was “inactive”. Consider `N=C(N)c1ccc(/C=C/c2ccc(C(=N)N)cc2O)cc1`, for which the Potency entry was “inactive”. For `COC1=C(OC)C(=O)C(C/C=C(\C)CC/C=C(\C)CC/C=C(\C)CC/C=C(\C)CC/C=C(\C)CC/C=C(\C)CC/C=C(\C)CC/C=C(\C)CC/C=C(\C)CCC=C(C)C)=C(C)C1=O`, the Potency result is “inactive”. As to `CC(=O)OCC(=O)[C@@]1(O)CC[C@H]2[C@@H]3CCC4=CC(=O)CC[C@]4(C)C3=CC[C@@]21C`, the Potency entry was “inactive”. Turning to `C=CC[N+]1([C@H]2C[C@H]3[C@@H]4CC[C@H]5C[C@H](O)[C@@H](N6CCOCC6)C[C@]5(C)[C@H]4CC[C@]3(C)[C@H]2OC(C)=O)CCCC1`, the Potency entry is “inactive”. On to `NCCO/C=C/[C@H](N)C(=O)O`, for which the Potency entry is “inactive”.

Consider `CO[C@H](C(=O)[C@@H](O)[C@@H](C)O)C1Cc2cc3cc(O[C@H]4C[C@@H](O[C@H]5C[C@@H](O)[C@H](O)[C@@H](C)O5)[C@@H](O)[C@@H](C)O4)c(C)c(O)c3c(O)c2C(=O)[C@H]1O[C@H]1C[C@@H](O[C@H]2C[C@@H](O[C@H]3C[C@](C)(O)[C@H](O)[C@@H](C)O3)[C@H](O)[C@@H](C)O2)[C@H](O)[C@@H](C)O1` (stereo partly specified), for which the Potency result is “inactive”.

Values taken from PubChem BioAssay (Tox21).
